From PubChem BioAssay AID1345085 (National Center for Advancing Translational Sciences (NCATS), 2018) come the findings set out here.

Inconclusive results are not listed. Values without a mark were called inactive. The source made the active and inactive calls. The call rests on the fitted dose curve; in most records, active means well fitted cell-killing curve with a large enough effect; inconclusive means small, poorly fitted or top-dose-only effect, or effect the other way; inactive means no such curve, though single readings can be large or run the other way.
On the % scale 0 is the no-effect control and ±100 the full control effect; potency means the concentration at half of the fitted maximal effect.

This assay has as its system SW626. The assay can be described thus: Confirmatory qHTS for gynecologic anti-cancer compounds from libraries of approved drugs and bioactive compounds. Further: nearly all actives have a fitted effect of over 55% in size. The note with it: gynecologic cancer cell panel viability, ATPlite luminescence, 48 h; series mostly up to 57.6 µM; activity change, negative = viability loss: at the top concentration. In short, it runs like this:
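Viability is measured as ATP-dependent luciferase light using ATPlite, read 15 min after reagent addition at room temperature. Compounds, in DMSO, span 57.5 uM down to 0.977 nM over 11 threefold steps for 48 h.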
In the case of `Cc1ccc(C(=O)Nc2ccc(CN3CCN(C)CC3)c(C(F)(F)F)c2)cc1C#Cc1cnc2cccnn12`, the Potency is 21.7 µM (active). `Nc1nccc(Oc2ccc(NC(=O)c3c[nH]cc(-c4ccc(F)cc4)c3=O)cc2F)c1Cl`: the “activity change, negative = viability loss” value is -15.5%. Consider `CC(C)c1nn(-c2c(Cl)cccc2Cl)c2nc(Cc3ccc(OCCO)cc3)[nH]c(=O)c12`, for which the “activity change, negative = viability loss” value was 24.5%. In the case of `CS(=O)(=O)c1ccc(C(=O)Nc2ccc(Cl)c(-c3ccccn3)c2)c(Cl)c1`, the “activity change, negative = viability loss” value is 11.7%. With `CN1CCCC(n2nc(Cc3ccc(Cl)cc3)c3ccccc3c2=O)CC1` (stereo unspecified), the Potency was 27.3 µM (active). The same measure, in the same setting: the value for `O=C(CCCCCCNC(=O)c1cnc(N(c2ccccc2)c2ccccc2)nc1)NO` was 7.69 µM (active). Take `O=c1cc(CN2CCOCC2)occ1OCCCCCSc1ccnc2cc(C(F)(F)F)ccc12`: the “activity change, negative = viability loss” value was 0.329%. On to `CCC1C(=O)N(C)c2cnc(Nc3ccc(C(=O)NC4CCC(N5CCN(CC6CC6)CC5)CC4)cc3OC)nc2N1C(C)C` (stereo unspecified), for which the Potency is 7.69 µM (active). Regarding `Nc1ccc(-c2ccc3ncc4ccc(=O)n(-c5cccc(C(F)(F)F)c5)c4c3c2)cn1`, the Potency was 6.11 µM (active). Consider `CCCc1nn(C)c2c(=O)[nH]c(-c3cc(S(=O)(=O)N4CCN(C)CC4)ccc3OCC)nc12`, for which the “activity change, negative = viability loss” value was 10.3%. On to `COc1c(C)c2c(c(O)c1C/C=C(\C)CCC(=O)OCCN1CCOCC1)C(=O)OC2`, for which the “activity change, negative = viability loss” value was -9.7%.

As for `Cc1ccc(C(=O)Nc2ccc(CN3CCN(C)CC3)c(C(F)(F)F)c2)cc1C#Cc1cnc2[nH]ncc2c1`, the Potency is 1.72 µM (active). Take `O=C1c2c(O)ccc(O)c2C(=O)c2c(NCCNCCO)ccc(NCCNCCO)c21`: the Potency was 6.85 µM (active).

For the molecule `COc1ccc2cc3[n+](cc2c1OC)CCc1cc2c(cc1-3)OCO2`, the “activity change, negative = viability loss” value was 0.945%. In the case of `Cc1cc(C2CCCCC2)n(O)c(=O)c1`, the Potency is 8.86 µM (active). Same read-out and setting: with `CC[C@@]1(O)C(=O)OCc2c1cc1n(c2=O)Cc2cc3c(CN(C)C)c(O)ccc3nc2-1` the figure was 0.863 µM (active); with `CNC(=O)c1ccccc1Sc1ccc2c(/C=C/c3ccccn3)n[nH]c2c1`, 21.7 µM (active); with `COc1ccc(OC)c(-c2nnc3ccc(-c4ccc(OC)c(O[C@@H]5CCOC5)c4)nn23)c1`, 8.63 µM (active). Same read-out and setting: the value for `CC(C)C[C@H](NC(=O)[C@H](CCc1ccccc1)NC(=O)CN1CCOCC1)C(=O)N[C@@H](Cc1ccccc1)C(=O)N[C@@H](CC(C)C)C(=O)[C@@]1(C)CO1` was 1.09 µM (active). Take `CN(C)CC/C=C1\c2ccccc2COc2ccccc21`: the “activity change, negative = viability loss” value is -3.29%.

Regarding `CN1C(=O)C(Cc2c[nH]c3ccccc23)NC1=S` (stereo unspecified), the “activity change, negative = viability loss” value is 11.2% [at 19.5 µM]. As for `CC(C)n1nc(-c2cc3cc(O)ccc3[nH]2)c2c(N)ncnc21`, the Potency is 7.69 µM (active). Take `NC(=O)c1cccc2cn(-c3ccc([C@@H]4CCCNC4)cc3)nc12`: the “activity change, negative = viability loss” value was -13.2%. Regarding `C[C@]12CCC(=O)C=C1[C@@H]1C[C@@H]1[C@H]1[C@@H]3[C@@H]4C[C@@H]4[C@@]4(CCC(=O)O4)[C@@]3(C)CC[C@@H]12`, the “activity change, negative = viability loss” value is -0.458%.

As for `Cc1cncc2cccc(S(=O)(=O)N3CCCN(C(=O)CN)C[C@@H]3C)c12`, the “activity change, negative = viability loss” value was -17%.

With `CN(C)C1CCN(C(=O)c2ccc(NC(=O)Nc3nc(N4CCOCC4)nc(N4CCOCC4)n3)cc2)CC1`, the Potency was 0.685 µM (active). For the molecule `COc1ccccc1N1CCN(CC(O)COc2cccc3ccccc23)CC1` (stereo unspecified), the “activity change, negative = viability loss” value was 6.89%. For `NC1(c2ccc(-c3nc4ccn5c(=O)[nH]nc5c4cc3-c3ccccc3)cc2)CCC1`, the “activity change, negative = viability loss” value was -17.6%. With `COc1ccc2c(c1)c(CC(=O)O)c(C)n2C(=O)c1ccc(Cl)cc1`, the “activity change, negative = viability loss” value is 1.53%.

On to `CC(=O)OC12COC1CC(O)C1(C)C(=O)C(O)C3=C(C)C(OC(=O)C(O)C(NC(=O)OC(C)(C)C)c4ccccc4)CC(O)(C(OC(=O)c4ccccc4)C21)C3(C)C` (stereo unspecified), for which the “activity change, negative = viability loss” value is 8.89%. On to `C=CC(=O)Nc1cc2c(Nc3ccc(F)c(Cl)c3)ncnc2cc1OCCCN1CCOCC1`, for which the Potency was 21.7 µM (active).
